# Measured values reported in article PMC11062922 (Nature Chemical Biology, 2023).
# Where two headings read alike, the source gives them in different places.
# Assays:
# Design in all cases: species or system human, MV4-11 + K-562 + COLO205 + SK-N-BE2 + OVCAR-8
# BTK = settings: read-out: apparent Kd, n = 1
# BUB1 = settings: read-out: apparent Kd, n = 1
# EPHB1 = settings: read-out: apparent Kd, n = 1
# LCK = settings: read-out: apparent Kd, n = 1
# MAPK14 = settings: read-out: apparent Kd, n = 1
# MARK2 = settings: read-out: apparent Kd, n = 1
# PRKAA2 = settings: read-out: apparent Kd, n = 1
# RIPK2 = settings: read-out: apparent Kd, n = 1
# MAP3K11 = settings: read-out: apparent Kd, n = 1
# RPS6KB1 = settings: read-out: apparent Kd, compound concentrations: 100 nM and 1000 nM (sheet 'Samples'), n = 1
# AURKB = settings: read-out: apparent Kd, n = 1
# NUAK2 = settings: read-out: apparent Kd, n = 1
# PAK6 = settings: read-out: apparent Kd, n = 1
# RPS6KA3 = settings: read-out: apparent Kd, n = 1
# IRAK3 = settings: read-out: apparent Kd, compound concentrations: 100 nM and 1000 nM (sheet 'Samples'), n = 1
# ACVR1B = settings: read-out: apparent Kd; compound concentrations:100 nM and 1000 nM (sheet 'Samples'); n = 1
# PRKCA = settings: read-out: apparent Kd; compound concentrations: 100 nM and 1000 nM (sheet 'Samples'), CATDS: 6.3313527827085804E-3; n = 1
# [1] = compound concentrations:100 nM and 1000 nM (sheet 'Samples')
smiles,measurement,setting,value
CC(C)N1CCC(n2cnc(-c3ccc(F)cc3)c2-c2ccnc(N)n2)CC1 [SB-223132],potency estimated from few doses,BTK; [1],842 nM
same,potency estimated from few doses,BUB1; [1],1670 nM
same,potency estimated from few doses,EPHB1; [1],656 nM
same,potency estimated from few doses,LCK; [1],880 nM
same,potency estimated from few doses,"MAPK14; compound concentrations: 100 nM and 1000 nM (sheet 'Samples'), CATDS: 8.3649714811029202E-2",40 nM
same,potency estimated from few doses,MARK2; [1],1570 nM
same,potency estimated from few doses,PRKAA2; [1],1290 nM
same,potency estimated from few doses,RIPK2; [1],559 nM
CN(c1ccc(NC(=O)N2CCN(CCCN3CCOCC3)CC2)cc1)c1ccnc(Nc2ccc(CS(C)(=O)=O)cc2)n1.Cl [GW830899A],potency estimated from few doses,"MAP3K11; compound concentrations: 100 nM and 1000 nM (sheet 'Samples'), CATDS: 1.83131031951747E-2",1980 nM
same,potency estimated from few doses,"MAPK14; compound concentrations: 100 nM and 1000 nM (sheet 'Samples'), CATDS: 2.4950407737396499E-2",905 nM
same,potency estimated from few doses,"MARK2; compound concentrations: 100 nM and 1000 nM (sheet 'Samples'), CATDS: 1.9891178500976402E-2",1550 nM
Cl.NCc1ccc(-c2nc(-c3ccc(Cl)c(O)c3)c(-c3ccncc3)[nH]2)cc1 [SB-476429-A],potency estimated from few doses,BUB1; [1],2020 nM
same,potency estimated from few doses,MAPK14; [1],113 nM
same,potency estimated from few doses,RIPK2; [1],22.7 nM
CCOc1nccc2c1nc(-c1nonc1N)n2CC [SB-737198],potency estimated from few doses,RPS6KB1; CATDS: 0.20646016989107699,1320 nM
O=C1NC(=O)C(N2CCc3ccccc32)=C1c1ccccc1Cl [SB-373598],potency estimated from few doses,AURKB; [1],466 nM
same,potency estimated from few doses,BTK; [1],124 nM
same,potency estimated from few doses,BUB1; [1],1690 nM
same,potency estimated from few doses,EPHB1; [1],373 nM
same,potency estimated from few doses,LCK; [1],138 nM
same,potency estimated from few doses,MAP3K11; [1],1040 nM
same,potency estimated from few doses,MARK2; [1],1350 nM
same,potency estimated from few doses,NUAK2; [1],780 nM
same,potency estimated from few doses,PAK6; [1],419 nM
same,potency estimated from few doses,PRKAA2; [1],694 nM
same,potency estimated from few doses,RIPK2; [1],273 nM
same,potency estimated from few doses,RPS6KA3; [1],966 nM
Cc1ccc(Nc2ccnc(Nc3ccc4c(c3)CS(=O)(=O)C4)n2)cc1O.Cl [GW579362A],potency estimated from few doses,IRAK3; CATDS: 4.4859937900589397E-2,446 nM
same,potency estimated from few doses,"MAP3K11; compound concentrations: 100 nM and 1000 nM (sheet 'Samples'), CATDS: 2.6959638591647499E-2",1770 nM
same,potency estimated from few doses,"MAPK14; compound concentrations: 100 nM and 1000 nM (sheet 'Samples'), CATDS: 2.9505107428945899E-2",1290 nM
same,potency estimated from few doses,"RIPK2; compound concentrations: 100 nM and 1000 nM (sheet 'Samples'), CATDS: 5.8804795040806997E-2",261 nM
Cc1cccc(-c2nc(Nc3ccncc3)c3sccc3n2)n1 [GW869641X],potency estimated from few doses,ACVR1B,0.703 nM
same,potency estimated from few doses,RIPK2; [1],722 nM
Cl.Cl.NCC(C(=O)Nc1cc(Br)c(-c2ccnc3[nH]ccc23)s1)c1ccccc1.NCC(C(=O)Nc1cc(Br)c(-c2ccnc3[nH]ccc23)s1)c1ccccc1 (stereo not drawn) [GSK1269851A],potency estimated from few doses,BTK; [1],638 nM
same,potency estimated from few doses,BUB1; [1],2170 nM
same,potency estimated from few doses,EPHB1; [1],331 nM
same,potency estimated from few doses,LCK; [1],519 nM
same,potency estimated from few doses,MAP3K11; [1],2030 nM
same,potency estimated from few doses,PAK6; [1],710 nM
same,potency estimated from few doses,PRKAA2; [1],1130 nM
same,potency estimated from few doses,RPS6KA3; [1],1840 nM
CCOC(=O)N1CCC(n2cnc(-c3ccc(F)cc3)c2-c2ccnc(N)n2)CC1 [SB-219952],potency estimated from few doses,"BTK; compound concentrations: 100 nM and 1000 nM (sheet 'Samples'), CATDS: 1.0743585683712699E-2",726 nM
same,potency estimated from few doses,"BUB1; compound concentrations: 100 nM and 1000 nM (sheet 'Samples'), CATDS: 8.9704944978388403E-3",1170 nM
same,potency estimated from few doses,"EPHB1; compound concentrations: 100 nM and 1000 nM (sheet 'Samples'), CATDS: 1.10661154917942E-2",677 nM
same,potency estimated from few doses,"LCK; compound concentrations: 100 nM and 1000 nM (sheet 'Samples'), CATDS: 1.05022707080212E-2",767 nM
same,potency estimated from few doses,"MAP3K11; compound concentrations: 100 nM and 1000 nM (sheet 'Samples'), CATDS: 1.0131438391308501E-2",838 nM
same,potency estimated from few doses,"MAPK14; compound concentrations: 100 nM and 1000 nM (sheet 'Samples'), CATDS: 3.3048485919856201E-2",97.1 nM
same,potency estimated from few doses,"MARK2; compound concentrations: 100 nM and 1000 nM (sheet 'Samples'), CATDS: 9.1119285329163396E-3",1120 nM
same,potency estimated from few doses,"PRKAA2; compound concentrations: 100 nM and 1000 nM (sheet 'Samples'), CATDS: 1.0917376994103299E-2",698 nM
same,potency estimated from few doses,"RIPK2; compound concentrations: 100 nM and 1000 nM (sheet 'Samples'), CATDS: 1.44232329790909E-2",387 nM
same,potency estimated from few doses,"RPS6KA3; compound concentrations: 100 nM and 1000 nM (sheet 'Samples'), CATDS: 7.9232054284878294E-3",1760 nM
COc1ccc(Nc2ncc(C#N)c(Nc3ccccc3C(N)=O)n2)cc1N1CCN(C)CC1.Cl [GSK1558669A],potency estimated from few doses,"AURKB; compound concentrations: 100 nM and 1000 nM (sheet 'Samples'), CATDS: 1.8083134151289901E-2",45.1 nM
same,potency estimated from few doses,"BTK; compound concentrations: 100 nM and 1000 nM (sheet 'Samples'), CATDS: 6.7250041234510503E-3",871 nM
same,potency estimated from few doses,"BUB1; compound concentrations: 100 nM and 1000 nM (sheet 'Samples'), CATDS: 6.2718506729186104E-3",1300 nM
same,potency estimated from few doses,IRAK3; CATDS: 1.44351207371401E-2,72.7 nM
same,potency estimated from few doses,"LCK; compound concentrations: 100 nM and 1000 nM (sheet 'Samples'), CATDS: 1.44418733031309E-2",72.7 nM
same,potency estimated from few doses,"MAP3K11; compound concentrations: 100 nM and 1000 nM (sheet 'Samples'), CATDS: 2.8050644020512099E-2",20.5 nM
same,potency estimated from few doses,"MARK2; compound concentrations: 100 nM and 1000 nM (sheet 'Samples'), CATDS: 8.7535455285316904E-3",289 nM
same,potency estimated from few doses,"NUAK2; compound concentrations: 100 nM and 1000 nM (sheet 'Samples'), CATDS: 2.1181549202491899E-2",33.3 nM
same,potency estimated from few doses,"PRKAA2; compound concentrations: 100 nM and 1000 nM (sheet 'Samples'), CATDS: 3.3781833346765697E-2",15.3 nM
same,potency estimated from few doses,PRKCA,1220 nM
same,potency estimated from few doses,"RPS6KA3; compound concentrations: 100 nM and 1000 nM (sheet 'Samples'), CATDS: 1.2141837427484699E-2",110 nM
same,potency estimated from few doses,RPS6KB1; CATDS: 6.0370811384274602E-3,1680 nM
CCn1c(-c2nonc2N)nc2c(C#CC(C)(C)O)nc(OC[C@@H](N)c3ccccc3)cc21 [GSK938890A],potency estimated from few doses,"PAK6; compound concentrations: 100 nM and 1000 nM (sheet 'Samples'), CATDS: 9.3701498593083701E-2",129 nM
O=C1N=C(NCCc2ccc(Cl)cc2)S/C1=C\c1ccc2ncccc2c1 [RO4498479-000],potency estimated from few doses,"AURKB; compound concentrations: 100 nM and 1000 nM (sheet 'Samples'), CATDS: 7.59982177866047E-3",1200 nM
same,potency estimated from few doses,"BTK; compound concentrations: 100 nM and 1000 nM (sheet 'Samples'), CATDS: 1.35831068182147E-2",297 nM
same,potency estimated from few doses,"BUB1; compound concentrations: 100 nM and 1000 nM (sheet 'Samples'), CATDS: 7.8507646745445397E-3",1070 nM
same,potency estimated from few doses,"EPHB1; compound concentrations: 100 nM and 1000 nM (sheet 'Samples'), CATDS: 1.3764533210370701E-2",290 nM
same,potency estimated from few doses,"LCK; compound concentrations: 100 nM and 1000 nM (sheet 'Samples'), CATDS: 1.3202335772702E-2",313 nM
same,potency estimated from few doses,"MAP3K11; compound concentrations: 100 nM and 1000 nM (sheet 'Samples'), CATDS: 8.9469693791647507E-3",733 nM
same,potency estimated from few doses,"MARK2; compound concentrations: 100 nM and 1000 nM (sheet 'Samples'), CATDS: 8.1372297919538004E-3",960 nM
same,potency estimated from few doses,"NUAK2; compound concentrations: 100 nM and 1000 nM (sheet 'Samples'), CATDS: 7.8006037154547897E-3",1100 nM
same,potency estimated from few doses,"PRKAA2; compound concentrations: 100 nM and 1000 nM (sheet 'Samples'), CATDS: 9.27662971485879E-3",667 nM
same,potency estimated from few doses,"RIPK2; compound concentrations: 100 nM and 1000 nM (sheet 'Samples'), CATDS: 1.0901360132345101E-2",458 nM
same,potency estimated from few doses,"RPS6KA3; compound concentrations: 100 nM and 1000 nM (sheet 'Samples'), CATDS: 7.9720572811278097E-3",1020 nM
